Sfp inh = inhibitors of Bacillus subtilis Sfp phosphopantetheinyl transferase. Q9F4F7. AID 1490. Potency, µM, for the others: largest response in the series, negative = inhibition, most hits filed as inhibitors. hit rate 3.5% among 310,000. Biochemical Sfp PPTase activity, qHTS;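 note: the enzyme is Sfp with the accession as filed and its product quenches rhodamine fluorescence; 0% = enzyme reaction without inhibitor and -100% = no enzyme wells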
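Step 1, compound plus 15 nM Sfp-PPTase, 15 min, room temperature. Step 2, add rhodamine-CoA (5 uM) and BHQ-2-YbbR (12.5 uM). Step 3, read 525/598 nm fluorescence at 0 and 30 min.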
PLK1 PBD block = PLK1 (human) polo-box domain binding inhibition; P53350; Potency, µM, for the others: max response, negative = inhibition, most hits filed as inhibitors; Plk1 PBD binding of FITC phosphopeptide, fluorescence polarization; hit rate 2.8% among 360,000; note: series mostly up to about 57 µM; nearly all actives have a fitted effect of over 65% in size
TrxR1 substrate = is turned over as a substrate by rat TrxR1; AID 588456; Potency, µM (doses to about 114 µM), for the others: at the top dose activity change, negative = substrate turnover; hit rate 0.01% among 390,000; purified TrxR1 substrate turnover, NADPH consumption readout; O89049; note: nearly all actives have a fitted effect of over 50% in size
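Rat TrxR1, dispensed at 90 nM, was prereduced with 400 uM NADPH (final) for 5 min at ~22 deg C, then incubated with compound 15 min before 400 uM selenite. A first-read NADPH fluorescence drop versus no-compound background flagged substrates.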
rTrxR1 inhibitor = blocks rat thioredoxin reductase 1; Potency, µM (doses to about 114 µM), inactives show at the top dose activity change, negative = inhibition, most hits filed as inhibitors; recombinant rTrxR1, NADPH fluorescence consumption, selenite substrate; hit rate 1% among 390,000; AID 588453; O89049; note: nearly all actives have a fitted effect of over 65% in size
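Rat TrxR1 (90 nM in the dispensed reagent) was pre-reduced with 400 uM NADPH for 5 min at room temperature, then incubated with compound for 15 min. After 400 uM selenite was added, NADPH fluorescence (Ex 340/Em 450 nm) was followed for 8 min.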
VDR inh = blocks the human vitamin D receptor. VDR-SRC2-3 peptide fluorescence polarization, 2 h. AID 504847. hit rate 0.93% among 400,000. Potency, µM, for the others: max response, negative = inhibition, usual class: inhibitors. P11473
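After 23 nl compound addition and a short centrifugation, plates sat for 2 hours at ambient temperature; polarization of fluorescence then indicated loss of VDR binding to peptide SRC2-3.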
IDH1 R132H inh = blocks human mutant IDH1 R132H enzyme | Potency, µM (top dose mostly 76.6 µM), for inactives: at the top dose activity change, negative = inhibition, hits mostly inhibitors | hit rate 0.093% among 390,000 | IDH1-R132H enzyme, NADPH consumption, diaphorase/resazurin fluorescence | O75874; note: nearly all actives have a fitted effect of over 65% in size
Target sequence (O75874 whole entry R132H, stated change not applied): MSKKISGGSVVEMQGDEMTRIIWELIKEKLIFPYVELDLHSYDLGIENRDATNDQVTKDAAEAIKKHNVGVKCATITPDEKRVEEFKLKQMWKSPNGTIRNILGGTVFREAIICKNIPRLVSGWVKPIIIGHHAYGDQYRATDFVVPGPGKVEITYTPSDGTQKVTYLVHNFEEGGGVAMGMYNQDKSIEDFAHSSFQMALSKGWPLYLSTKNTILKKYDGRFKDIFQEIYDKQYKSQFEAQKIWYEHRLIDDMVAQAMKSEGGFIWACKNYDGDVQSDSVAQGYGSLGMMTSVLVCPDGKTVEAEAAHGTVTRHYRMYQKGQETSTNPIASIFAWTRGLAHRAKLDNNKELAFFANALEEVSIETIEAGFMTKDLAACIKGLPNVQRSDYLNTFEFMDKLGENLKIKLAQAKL
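IDH1-R132H (0.5 ug/mL) preincubated 30 min with compound, then NADPH (0.016 mM) and alpha-KG (2 mM) added; 80 min at RT, pH 7.5. Remaining NADPH coupled via diaphorase/resazurin to fluorescence (540/590 nm); concentration-response curves normalized to no-enzyme control.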
* marks the source's active call; other numbers are inactive results; ? = inconclusive; / = no result given; [ ] = another dose, or the depositor's remark. Shown are actives, neighbours in structure and some others; about 5.2% of the full set was active somewhere. Calls come from the whole dose curve; as a rule, active = well fitted curve in the direction sought with a large enough effect; inconclusive = small, poorly fitted or top-dose-only effect, or another doubt; inactive = no such curve, though single readings can be large; an effect the other way counts as inactive or inconclusive. Unless noted, % is set by controls: 0 for no effect and ±100 for the full control effect; potency is the fitted concentration of half-maximal effect.

SMILES	Sfp inh	PLK1 PBD block	TrxR1 substrate	rTrxR1 inhibitor	VDR inh	IDH1 R132H inh
Cc1nnc(SCC2=C(C(=O)O)N3C(=O)C(NC(=O)c4cccc(F)c4F)C3SC2)s1 (stereo not drawn)	56µM*	-27%	6%	?	?	-3%
N#Cc1c(N2CCN(c3ccc(F)cc3)CC2)nc(N)c2c(N)nc3c(c12)CC(=O)N3C1CC1	4%	-29%	8%[57.1 µM]	-8%[57.1 µM]	14%	2%
CC1CCN(c2ccc(S(=O)(=O)N3CCC(C)CC3)cc2N)CC1	5%	-7%	3%	19%	8%	7%
CCn1c(=O)c2cc(C(=O)N(C)c3cc(Cl)c(OC)cc3OC)sc2c2ccccc21	/	/	5%	35%	-8%	4%
CCS(=O)(=O)C1=NSC2=NC(=O)/C(=C\c3ccc(OC(=O)c4ccco4)c(OC)c3)C(=N)N21	-4%	?	-16%	?	-25%	3%
COc1ccc(NC(=O)c2ncoc2-c2ccco2)cc1Cl	/	/	-1%[57.1 µM]	1%[57.1 µM]	5%	-5%
CCOC(=O)c1c(C)nc2c(c1-c1cc(OC)ccc1OC)C(=O)c1ccccc1-2	-20%	3%	2%	7%	2%	0%
COc1cc(C2CC(=O)N3CN(c4ccccc4C)CSC3=C2C#N)cc(OC)c1OC (stereo not drawn)	2.8µM*	/	/	/	/	/
CN1C(=O)C(O)(CC(=O)/C=C/c2ccco2)c2cc(Br)ccc21 (stereo not drawn)	45µM*	?	-11%	16µM*	0%	-7%
O=S(=O)(NCc1cc(-c2ccccc2Cl)no1)c1ccc(Cl)cc1	-11%	3.8µM*	-3%	6%	18µM*	17%
CCN(CC(=O)NCc1ccc(Cl)cc1)C(=O)c1sccc1C	/	-9%	-5%	3%	-1%	-4%
CCOc1ccc(NC(=O)Cn2cc(C(=O)CC)c3ccccc32)cc1	2%	?	-7%	14%	79µM*	10%
O=C(O)c1cc(-c2ccc(-c3ccc(F)cc3)o2)nc2ccccc12	3.5µM*	15µM*	103%	-7%	?	17%
CNc1ccc(Br)cc(C(=O)/C=C/c2cccc(OC)c2)c1=O	20µM*	-24%	-5%	13µM*	?	4%
CC1C2CCC3C4CC=C5CC(N(C)C)CC[C@@]5(C)C4CC[C@@]32CN1C (stereo partly drawn)	8%	/	/	/	-4%	/
O=[N+]([O-])c1ccc(N/N=C/c2ccc(O)c(O)c2O)c(S(=O)(=O)N2CCOCC2)c1	7.1µM*	3µM*	2%[57.1 µM]	-46%	?	?
O=C(Nc1ccc(Oc2ccccc2)cc1)c1csc([C@@H]2O[C@H](CO)[C@H](O)[C@H](O)[C@H]2O)n1	/	-7%	/	/	/	/
Cc1cccc(/C=N/n2c(C3CCCCC3)n[nH]c2=S)c1	79µM*	27µM*	3%	9%	?	6%
O=c1c2cc(-c3ccccc3)sc2nc2n1N=C(c1ccccc1)CS2	-10%	-11%	2%	7%	-7%	2%
CCOc1cc(CNc2ccc(N3CCCCC3)cc2)cc(Br)c1OCC(=O)NC(C)(C)C	-46%	-7%	-19%	-31%	-16%	3%
Cc1cc(C)cc(N(C(=O)CNC(=O)c2ccco2)C(C(=O)NC2CCCC2)c2ccncc2)c1 (stereo not drawn)	12%	30µM*	8%[57.1 µM]	1%[57.1 µM]	?	2%
CSCCCN1CCC(n2nccc2NC(=O)CCCc2ccccc2)CC1	4%	3%	15%	24%	0%	1%
COC(=O)[C@H](CCSC)NC(=O)c1ccc(NC[C@@H](N)CS)cc1-c1ccccc1	?	/	/	/	10µM*	/
N#CC1=C2SCN(C3CCCCC3)CN2C(=O)CC1c1c(F)cccc1Cl (stereo not drawn)	/	/	-14%	?	20µM*	2%
CCOC(=O)/C(=C/c1ccc(OC(=O)c2ccncc2)cc1)C(C)=O	-66%	?	14%[57.1 µM]	6.3µM*	?	5%
COCCCNC(=O)c1cc(OC)c(OC)c(OC)c1	8%	30µM*	-8%	5%[57.1 µM]	-13%	-2%
